For 62 compounds, outcome and AC50 results are on record in PubChem BioAssay (EPA / NIEHS).

Inconclusive results are not listed. Some structures have more than one record in an assay (separate samples or runs), and their calls can disagree. Activity calls are given as the source filed them. How the source made its calls: active means hit-call score of the fitted dose curve at least 0.9, where 1 is the maximum; inconclusive means response in the unintended direction; inactive means score below 0.9.

Test [1] concerns the target rat Thyrotropin Releasing Hormone Receptor (TRH), Trhr (gene 25570) (UniProt Q01717). Nature of the test: NVS_GPCR_rTRH: NovaScreen (NVS) G Protein-Coupled Receptor Assay for rat Thyrotropin Releasing Hormone Receptor (TRH) (AID 2283329).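 Further: hit means lower bound tracer signal versus DMSO baseline.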 In short, it runs like this:
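Cell-free radioligand binding on rat forebrain membranes; bound tracer measured by filter-based scintillation counting 4 hours after dosing. Loss of signal versus DMSO baseline indicates displacement; primary screen at 25 uM in duplicate, actives then run in concentration series.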

Test [2] addresses Estrogen receptor (Homo sapiens) (UniProt P03372). Nature of the test: OT_ER_ERaERa_0480: Odyssey Thera (OT) 8-hour HEK293T Protein-Complementation Assay for Estrogen Receptor-alpha/-alpha Homodimer (AID 2283351).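 Further: rise in fluorescence from reassembled reporter fragments on ERα LBD homodimer in nucleus or whole cell.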 In short, it runs like this: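 HEK293T, stable ERα LBD (aa 310-547) PCA homodimer; 8 h compound exposure; fluorescence intensity, laser scanning cytometer; positive fitting direction, DMSO baseline.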

Test [3] deals with bovine Estrogen Receptor (ER), ESR1 (gene 407238) (UniProt P49884). Nature of the test: NVS_NR_bER: NovaScreen (NVS) Nuclear Receptor Binding Assay for bovine Estrogen Receptor (ER) (AID 2283345).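 Further: actives lower the bound radioligand count which means they displace the ER ligand.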 In short, it runs like this:
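Cell-free radioligand binding with receptor from bovine uterine membranes, read by scintillation counting 18 h after dosing. Loss of specific binding was scored against DMSO; primary screen at 25 uM in duplicate, actives then run as concentration series.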

Test [4] concerns the target Estrogen receptor (Homo sapiens) (UniProt P03372). Nature of the test: NVS_NR_hER: NovaScreen (NVS) Nuclear Receptor Binding Assay for human Estrogen Receptor (ER) (AID 2283348). The method, boiled down: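 Scintillation signal from bound radioligand was measured 18 hours after chemical addition to cell-free MCF7 protein extracts, with DMSO as baseline. Activity was scored as signal loss; compounds ran first at 25 uM in duplicate.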

The target in test [5] is human Peripheral-type Benzodiazepine Receptor (PBR), TSPO (gene 706) (UniProt P30536). Nature of the test: NVS_MP_hPBR: NovaScreen (NVS) Membrane Protein Assay for human Peripheral-type Benzodiazepine Receptor (PBR) (AID 2283331).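 Further: hits reduce radioligand binding relative to DMSO baseline.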 In short, it runs like this: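 Scintillation counts of filter-bound radioligand served as read-out after 1 h chemical dosing of human colonic membrane preparations. Activity was scored as signal loss against DMSO; initial duplicates at 25 uM, confirmatory concentration series afterward.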

Test [6] addresses rat Peripheral-type Benzodiazepine Receptor (PBR), Tspo (gene 24230) (UniProt P16257). Nature of the test: NVS_MP_rPBR: NovaScreen (NVS) Membrane Protein Assay for rat Peripheral-type Benzodiazepine Receptor (PBR) (AID 2283335). In short, it runs like this:
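Rat kidney membranes; radioligand binding with displacement, filter-based scintillation counting, 1 h incubation. Primary screen in duplicate at 25 uM, actives followed in concentration series; loss of binding vs DMSO.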

The target of test [7] is chimpanzee Androgen Receptor (AR), AR (gene 747460) (UniProt O97775). Nature of the test: NVS_NR_cAR: NovaScreen (NVS) Nuclear Receptor Binding Assay for chimpanzee Androgen Receptor (AR) (AID 2283346).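 Further: radioligand displacement from AR measured by scintillation counting in a cell-free assay.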 The method, boiled down: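 Cell-free competition binding with insect-cell (Sf9/Sf21) extracted chimpanzee AR; scintillation signal from lysate at 72 h. Screened in duplicate at 25 uM, then concentration-response for actives; fitting relative to DMSO.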

In test [8] the target is Estrogen receptor (Homo sapiens) (UniProt P03372). Nature of the test: OT_ER_ERaERa_1440: Odyssey Thera (OT) 24-hour HEK293T Protein-Complementation Assay for Estrogen Receptor-alpha/-alpha Homodimer (AID 2283349).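 Further: hits raise fluorescence above DMSO for agonists and antagonists alike.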 In short, it runs like this:
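Protein-fragment complementation between two human ERα ligand-binding domains (aa 310-547) in stably transfected HEK293T cells was monitored after 24 h treatment, using fluorescence intensity relative to vehicle controls.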

Chain of Estrogen receptor (Homo sapiens) (P03372 whole entry, looked up, the tested form may be a part): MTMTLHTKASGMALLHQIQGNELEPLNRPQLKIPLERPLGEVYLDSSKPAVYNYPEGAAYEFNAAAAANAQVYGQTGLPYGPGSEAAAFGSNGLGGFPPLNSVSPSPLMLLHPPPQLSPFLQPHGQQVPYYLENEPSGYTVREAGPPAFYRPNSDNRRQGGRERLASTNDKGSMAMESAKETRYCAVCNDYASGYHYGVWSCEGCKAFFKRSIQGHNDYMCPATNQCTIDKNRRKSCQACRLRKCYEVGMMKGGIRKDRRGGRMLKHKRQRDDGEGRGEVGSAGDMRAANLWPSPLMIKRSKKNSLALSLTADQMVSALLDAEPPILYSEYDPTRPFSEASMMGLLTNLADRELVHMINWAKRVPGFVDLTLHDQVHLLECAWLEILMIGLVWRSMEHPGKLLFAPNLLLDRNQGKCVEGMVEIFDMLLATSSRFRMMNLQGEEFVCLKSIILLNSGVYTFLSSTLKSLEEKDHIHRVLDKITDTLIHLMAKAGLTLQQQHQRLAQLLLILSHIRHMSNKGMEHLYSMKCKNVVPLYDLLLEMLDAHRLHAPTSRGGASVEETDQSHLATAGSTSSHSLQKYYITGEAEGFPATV
Chain of human Peripheral-type Benzodiazepine Receptor (PBR), TSPO (gene 706) (P30536 whole entry, looked up): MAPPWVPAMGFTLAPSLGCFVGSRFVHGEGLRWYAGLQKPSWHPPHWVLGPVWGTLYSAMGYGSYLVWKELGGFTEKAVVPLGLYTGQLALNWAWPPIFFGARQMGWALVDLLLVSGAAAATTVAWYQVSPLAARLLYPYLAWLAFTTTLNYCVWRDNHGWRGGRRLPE
Chain of bovine Estrogen Receptor (ER), ESR1 (gene 407238) (P49884 whole entry, looked up): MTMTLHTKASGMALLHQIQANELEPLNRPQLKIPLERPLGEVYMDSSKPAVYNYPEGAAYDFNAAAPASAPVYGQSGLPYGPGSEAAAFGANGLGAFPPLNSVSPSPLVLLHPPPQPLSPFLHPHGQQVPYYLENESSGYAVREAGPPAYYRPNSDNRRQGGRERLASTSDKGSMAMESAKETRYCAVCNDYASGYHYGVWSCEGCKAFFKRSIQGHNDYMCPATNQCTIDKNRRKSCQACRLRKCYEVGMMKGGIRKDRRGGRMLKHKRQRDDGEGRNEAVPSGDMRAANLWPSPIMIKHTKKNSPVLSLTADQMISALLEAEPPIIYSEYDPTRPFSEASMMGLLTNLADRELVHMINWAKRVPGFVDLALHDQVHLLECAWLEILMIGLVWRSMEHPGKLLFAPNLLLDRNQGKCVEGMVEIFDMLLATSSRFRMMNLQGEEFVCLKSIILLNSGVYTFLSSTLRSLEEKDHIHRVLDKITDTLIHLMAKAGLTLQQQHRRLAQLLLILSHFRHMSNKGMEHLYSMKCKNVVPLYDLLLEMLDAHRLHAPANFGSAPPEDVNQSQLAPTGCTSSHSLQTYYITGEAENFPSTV
Chain of chimpanzee Androgen Receptor (AR), AR (gene 747460) (O97775 whole entry, looked up): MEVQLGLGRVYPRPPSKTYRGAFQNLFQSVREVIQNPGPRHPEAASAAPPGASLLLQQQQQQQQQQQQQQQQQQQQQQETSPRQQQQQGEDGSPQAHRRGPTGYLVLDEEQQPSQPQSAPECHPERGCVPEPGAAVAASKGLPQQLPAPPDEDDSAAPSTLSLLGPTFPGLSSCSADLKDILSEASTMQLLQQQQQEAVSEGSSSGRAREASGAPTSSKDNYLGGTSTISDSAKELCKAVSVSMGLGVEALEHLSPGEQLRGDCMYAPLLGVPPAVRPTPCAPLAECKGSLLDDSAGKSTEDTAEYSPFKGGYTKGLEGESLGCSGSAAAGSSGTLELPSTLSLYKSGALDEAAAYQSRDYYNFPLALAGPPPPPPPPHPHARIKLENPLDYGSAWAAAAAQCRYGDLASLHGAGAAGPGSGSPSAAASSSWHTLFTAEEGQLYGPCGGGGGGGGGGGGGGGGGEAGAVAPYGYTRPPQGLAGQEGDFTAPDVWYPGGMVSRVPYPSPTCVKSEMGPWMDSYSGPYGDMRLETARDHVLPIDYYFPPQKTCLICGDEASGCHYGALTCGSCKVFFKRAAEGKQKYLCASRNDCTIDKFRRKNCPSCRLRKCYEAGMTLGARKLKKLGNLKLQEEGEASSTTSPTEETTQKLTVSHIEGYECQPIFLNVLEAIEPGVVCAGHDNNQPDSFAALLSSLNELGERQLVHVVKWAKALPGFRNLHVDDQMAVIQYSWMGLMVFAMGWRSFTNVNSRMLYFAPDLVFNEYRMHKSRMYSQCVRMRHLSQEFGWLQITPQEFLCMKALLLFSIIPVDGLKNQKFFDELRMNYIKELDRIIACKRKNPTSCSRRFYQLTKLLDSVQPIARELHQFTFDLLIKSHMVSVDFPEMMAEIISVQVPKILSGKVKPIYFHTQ
Chain of rat Peripheral-type Benzodiazepine Receptor (PBR), Tspo (gene 24230) (P16257 whole entry, looked up): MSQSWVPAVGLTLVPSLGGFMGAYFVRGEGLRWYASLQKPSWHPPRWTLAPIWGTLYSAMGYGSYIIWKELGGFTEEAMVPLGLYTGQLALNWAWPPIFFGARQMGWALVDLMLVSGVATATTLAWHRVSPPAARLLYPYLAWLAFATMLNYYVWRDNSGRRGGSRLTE
Chain of rat Thyrotropin Releasing Hormone Receptor (TRH), Trhr (gene 25570) (Q01717 whole entry, looked up): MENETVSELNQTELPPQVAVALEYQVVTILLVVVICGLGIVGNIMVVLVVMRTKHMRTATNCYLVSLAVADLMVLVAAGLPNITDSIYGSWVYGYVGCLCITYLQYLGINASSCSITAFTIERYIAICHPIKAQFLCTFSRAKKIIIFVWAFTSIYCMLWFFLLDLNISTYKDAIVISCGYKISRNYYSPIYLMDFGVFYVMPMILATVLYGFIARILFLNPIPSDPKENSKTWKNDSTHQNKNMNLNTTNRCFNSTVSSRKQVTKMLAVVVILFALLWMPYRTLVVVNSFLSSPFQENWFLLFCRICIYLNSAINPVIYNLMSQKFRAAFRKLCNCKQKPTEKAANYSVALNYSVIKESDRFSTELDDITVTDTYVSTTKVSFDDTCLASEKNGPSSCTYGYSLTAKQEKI

Consider `NC(=O)N=NC(N)=O`, for which the compound was called inactive in test [1] and in test [2].

As to `Nc1ccc(Oc2ccc(N)c(N)c2)cc1`, the compound was classed as inactive in test [3] and in test [4].

For `Cc1cccc(N(C)C(=S)Oc2ccc3ccccc3c2)c1`, the compound was called inactive in test [3] and in test [4].

As for `CC(C)(C)c1ccc(N)cc1`, the compound was called inactive in test [1] and in test [2].

Regarding `COc1ccc(-c2coc3cc(O)ccc3c2=O)cc1`, the outcome in test [3] was inactive. In addition, the AC50 (commonly the concentration at which the activity in the assay is half-maximal) in test [4] was 7.09 µM (active).

In the case of `CCCCCCCC[N+](C)(CCCCCCCC)CCCCCCCC`, the AC50 in test [5] is 3.77 µM (active). Moreover, the result in test [2] was inactive.

On to `O=S(=O)(O)c1ccccc1C=Cc1ccc(-c2ccc(C=Cc3ccccc3S(=O)(=O)O)cc2)cc1`, for which the concentration at half-maximal activity (AC50) is 0.6 µM (active) in test [5] and 2.43 µM (active) in test [6]. Moreover, the call in test [3], in test [4] and in test [2] was inactive.

For the compound `OC1CCCCCCCCCCC1`, the outcome in test [3], in test [7] and in test [2] was inactive.

`CC(C)c1ccc2c(C(C)C)cc(C(C)C)c(S(=O)(=O)O)c2c1`: the result in test [6], in test [4] and in test [2] was inactive.

In the case of `NC(=O)c1ccccc1O`, the call in test [1] and in test [2] was inactive.

In the case of `Cc1cc(C)c(C)cc1C`, the call in test [1] and in test [2] was inactive.

Regarding `COc1ccc(C(Cl)=C(c2ccc(OC)cc2)c2ccc(OC)cc2)cc1`, in test [3], the compound was classed as inactive. Further, in test [4], the AC50 was 7.49 µM (active).

For the compound `O=S1(=O)OC(c2ccc(O)cc2)(c2ccc(O)cc2)c2ccccc21`, the compound was classed as inactive in test [3], in test [8] and in test [2]. The AC50 in test [4] is 13.2 µM (active).

As for `C1=Cc2ccccc2C1`, the concentration at half-maximal activity (AC50) in test [5] was 15.2 µM (active). The result in test [8] and in test [2] was inactive.

Take `O=C1Nc2ccccc2C1(c1ccc(O)cc1)c1ccc(O)cc1`: the call in test [3] and in test [4] was inactive.

In the case of `[Cl][Bi]([Cl])([c]1ccccc1)([c]1ccccc1)[c]1ccccc1`, the result in test [3] and in test [4] was inactive.

Regarding `O=c1cc(-c2ccccc2)oc2ccccc12`, the concentration at half-maximal activity (AC50) in test [5] is 12.6 µM (active); in test [6] it was 3.68 µM (active). In addition, the call in test [3], in test [4], in test [8] and in test [2] was inactive.

For `Cc1cc(O)c(Cl)c(C)c1Cl`, the outcome in test [3] was inactive.

On to `CCCCCc1ccc(Cl)cc1`, for which the result in test [1] and in test [2] was inactive.

`CC(=O)c1ccc2c(c1)CCCC2`: the concentration at half-maximal activity (AC50) in test [3] is 5.86 µM (active).

As for `CCCCCCCCCCCCCOP(=O)(O)O`, in test [5], the half-maximal activity concentration (AC50) was 18.4 µM (active). The call in test [3], in test [4] and in test [2] was inactive.

As to `CCOC(=O)c1ccccc1C(=C1C=C(Br)C(=O)C(Br)=C1)c1cc(Br)c(O)c(Br)c1`, the result in test [3] was inactive.

Turning to `Cc1cccc(N)n1`, the result in test [3] and in test [4] was inactive.

Turning to `CC1=Nc2ccc3ccccc3c2C1(C)C`, the result in test [3] was inactive.

`CCC(=O)Oc1ccc(/C(CC)=C(\CC)c2ccc(OC(=O)CC)cc2)cc1`: the AC50 in test [3] was 0.00521 µM (active); in test [4], 0.00229 µM (active).

Turning to `CN(C)c1ccc(N=Nc2ccccc2C(=O)O)cc1`, the result in test [3], in test [7] and in test [2] was inactive.

As for `C=C1C2CCC(C2)C1(C)C` (centres undefined), the outcome in test [1] and in test [2] was inactive.

Turning to `C=CC(=O)OCCOC(=O)C=C`, the outcome in test [3] and in test [4] was inactive.

Consider `Cc1ccc(N/N=c2\c(=O)cc/c(=N/Nc3ccc(S(=O)(=O)O)cc3)c2=O)c(C)c1`, for which the half-maximal activity concentration (AC50) was 7.15 µM (active) in test [5], 5.26 µM (active) in test [6] and 25 µM (active) in test [7]. Further, the result in test [2] was inactive.

On to `CO[Si](OC)(OC)c1ccccc1`, for which the result in test [1], in test [8] and in test [2] was inactive.

Consider `[Cl][In]([Cl])[Cl]`, for which the compound was called inactive in test [3]. Moreover, in test [4], the concentration at half-maximal activity (AC50) is 25 µM (active) and the compound was classed as inactive.

As to `O=C1CCCCCN1SSN1CCCCCC1=O`, the compound was classed as inactive in test [3].

For the compound `CCC(C)OC(=O)c1ccc(O)cc1` (centres undefined), the AC50 in test [3] is 9.45 µM (active); in test [4] it was 0.603 µM (active).

Turning to `O=C(c1ccccc1)c1ccc(O)c(O)c1O`, the result in test [3] and in test [4] was inactive.

Consider `CCOC(=O)N1CCC(=C2c3ccc(Cl)cc3CCc3cccnc32)CC1`, for which, in test [3], the call was inactive. For the same compound, the AC50 in test [4] was 0.0259 µM (active).

For the compound `Cn1c([N+](=O)[O-])cnc1COC(N)=O`, in test [2], the outcome was inactive.

Regarding `CCCCC(CC)CCC(CC(C)C)OS(=O)(=O)O` (centres undefined), the compound was called inactive in test [2].

In the case of `O=C(O)CCCC[C@@H]1SC[C@@H]2NC(=O)N[C@@H]21`, the compound was classed as inactive in test [4] and in test [2].

Take `CC(C)c1ccc2c(c1)CC[C@H]1[C@](C)(CN)CCC[C@]21C`: in test [4], the compound was called inactive.

On to `CCOC(=O)CC`, for which the outcome in test [8] was inactive.

As to `O=C(C=Cc1ccccc1)OCc1ccccc1`, the outcome in test [8] and in test [2] was inactive.

Turning to `Cc1ccc(C(C)(C)C)cc1`, in test [2], the compound was classed as inactive.

Consider `O=C(C(Cl)Cl)N1CCOC12CCCCC2`, for which the result in test [8] and in test [2] was inactive.

On to `CCCCCCCOC(=O)CCC`, for which the compound was classed as inactive in test [2].

For the compound `O=C(c1ccccc1)C1CCC1`, the result in test [2] was inactive.

As for `CC(C)(C)C(=O)CCc1ccc(Cl)cc1`, the compound was called inactive in test [4].

Regarding `CCCc1ccc(OC)cc1`, the compound was classed as inactive in test [8] and in test [2].

Take `COc1cc(NC(=O)CC(C)=O)c(OC)cc1Cl`: in test [4], the result was inactive.

Consider `CC(C)=CCC[C@H](C)CCO`, for which the outcome in test [2] was inactive.

For `O=C(O)c1ccccc1Nc1cccc(C(F)(F)F)c1`, the call in test [4] was inactive.

`CC(C)(C)c1ccc(-c2ccc(C(C)(C)C)cc2)cc1`: the compound was classed as inactive in test [8] and in test [2].

On to `C=C[Si](C)(C)O[Si](C)(C)C=C`, for which the call in test [2] was inactive.

Take `CCCCCCCCO[C@@H]1O[C@H](CO)[C@@H](O)[C@H](O)[C@H]1O`: the compound was called inactive in test [8] and in test [2].

In the case of `OC1CCCC1`, the compound was called inactive in test [3], in test [4] and in test [2].

Take `O=C1CCCC1`: the call in test [2] was inactive.

For `Nc1ccc2cc3ccccc3cc2c1`, in test [4], the outcome was inactive.

As to `CNC(=S)NN`, the call in test [8] and in test [2] was inactive.

With `Cc1cc(C)c(C(=O)O)c(C)c1`, the result in test [8] and in test [2] was inactive.

As to `CCCCCCC1(C)CCC(=O)O1` (centres undefined), the compound was classed as inactive in test [8] and in test [2].

In the case of `C1CN(SSN2CCOCC2)CCO1`, the outcome in test [8] and in test [2] was inactive.

On to `COC(=O)C1=C(C)NC(C)=C(C(=O)OCC(C)C)C1c1ccccc1[N+](=O)[O-]` (centres undefined), for which the call in test [4] was inactive.

For the compound `O=C(OCC1CCC2OC2C1)C1CCC2OC2C1` (centres undefined), the result in test [3] was inactive. The AC50 in test [2] was 12.1 µM (active).
